Test results: PubChem BioAssay (NCATS)
Inconclusive results are not listed. Activity calls are given as the source filed them. Unless noted, calls come from the whole dose curve; as a rule, active = well fitted curve in the direction sought with a large enough effect; inconclusive = small, poorly fitted or top-dose-only effect, or another doubt; inactive = no such curve, though single readings can be large; an effect the other way counts as inactive or inconclusive.

What was measured:
[1] = molecular target: Lysosomal acid glucosylceramidase (Homo sapiens) (UniProt P04062); assay: Glucocerebrosidase-p2 (AID 348; in the data active = potency below about 10 µM; note: potency is the fitted concentration of half-maximal effect); conditions: purified GBA, blue fluorogenic substrate, 40 min
Lysosomal acid glucosylceramidase (Homo sapiens), sequence (P04062 whole entry, looked up): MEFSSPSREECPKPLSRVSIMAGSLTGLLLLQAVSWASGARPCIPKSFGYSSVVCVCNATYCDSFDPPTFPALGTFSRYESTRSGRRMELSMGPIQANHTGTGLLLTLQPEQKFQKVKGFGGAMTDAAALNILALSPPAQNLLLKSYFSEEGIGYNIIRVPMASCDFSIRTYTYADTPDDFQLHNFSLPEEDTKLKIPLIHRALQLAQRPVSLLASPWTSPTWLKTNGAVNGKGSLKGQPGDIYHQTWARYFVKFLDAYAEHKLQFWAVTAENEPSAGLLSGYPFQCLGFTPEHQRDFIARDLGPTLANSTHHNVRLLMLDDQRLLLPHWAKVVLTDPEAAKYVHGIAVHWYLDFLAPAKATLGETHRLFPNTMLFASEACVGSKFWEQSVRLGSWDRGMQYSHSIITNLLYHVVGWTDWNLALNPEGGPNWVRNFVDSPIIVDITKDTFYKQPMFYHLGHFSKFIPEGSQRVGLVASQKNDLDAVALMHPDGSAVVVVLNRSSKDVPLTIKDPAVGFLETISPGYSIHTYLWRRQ
In short: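 Normal human glucocerebrosidase (0.2 nM) with blue fluorogenic substrate (80 uM final) in citrate/phosphate pH 5.9 with 10mM sodium taurocholate, 0.01% tween-20; 40 min RT, NaOH/glycine stop; fluorescence Ex 365/Em 440; AC50 from a titration from 0.6 nM upwards.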

[2] = AP1 Signaling Pathway (AID 357; active = well fitted curve in either direction with a large enough effect, not every such curve was filed as active; note: % is set by controls: 0 for no effect and ±100 for the full control effect); conditions: ME-180 AP-1-bla reporter, EGF-induced, beta-lactamase ratio, 5 h; at 7.69 µM (top of the series) unless noted
In short: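 AP-1-bla ME-180 cells with beta-lactamase reporter under AP-1 response element, stimulated with EC50 EGF; compounds titrated, 5 hours at 37 degrees Celsius. CCF4 read at 460/530 nm ratio; positive and negative modulators judged by AC50.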

[3] = Stat Signaling Pathway (AID 446; active = well fitted curve in either direction with a large enough effect, not every such curve was filed as active;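 note: ME-180 cervical cancer cells given 40 pM IL-6 alongside compound; SIE-controlled beta-lactamase reporter measured as 460/530 nm FRET emission ratio; % is set by controls: 0 for no effect and ±100 for the full control effect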); conditions: ME-180 SIE beta-lactamase reporter, IL-6 stimulated, 5 h; at 7.69 µM (top of the series) unless noted
In short: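 FRET read-out (405 nm excitation, 460/530 nm emission) of a beta-lactamase reporter under a STAT-inducible element in ME-180 cervical carcinoma cells. Cells with compound receive 40 pM IL-6 for 5 h. Values are normalised to AC90 stimulation and AC90 JAK-inhibitor controls.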

[4] = molecular target: Glucocorticoid receptor (Homo sapiens) (UniProt P04150); assay: GR-GFP Redistribution (AID 450;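 active = compounds whose dose series gives a full or clear partial fitted curve of increased nuclear translocation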; note: potency is the fitted concentration of half-maximal effect); conditions: U2OS GR-GFP nuclear translocation, laser cytometry, 2 h
Glucocorticoid receptor (Homo sapiens), sequence (P04150 whole entry, looked up, the tested form may be a part): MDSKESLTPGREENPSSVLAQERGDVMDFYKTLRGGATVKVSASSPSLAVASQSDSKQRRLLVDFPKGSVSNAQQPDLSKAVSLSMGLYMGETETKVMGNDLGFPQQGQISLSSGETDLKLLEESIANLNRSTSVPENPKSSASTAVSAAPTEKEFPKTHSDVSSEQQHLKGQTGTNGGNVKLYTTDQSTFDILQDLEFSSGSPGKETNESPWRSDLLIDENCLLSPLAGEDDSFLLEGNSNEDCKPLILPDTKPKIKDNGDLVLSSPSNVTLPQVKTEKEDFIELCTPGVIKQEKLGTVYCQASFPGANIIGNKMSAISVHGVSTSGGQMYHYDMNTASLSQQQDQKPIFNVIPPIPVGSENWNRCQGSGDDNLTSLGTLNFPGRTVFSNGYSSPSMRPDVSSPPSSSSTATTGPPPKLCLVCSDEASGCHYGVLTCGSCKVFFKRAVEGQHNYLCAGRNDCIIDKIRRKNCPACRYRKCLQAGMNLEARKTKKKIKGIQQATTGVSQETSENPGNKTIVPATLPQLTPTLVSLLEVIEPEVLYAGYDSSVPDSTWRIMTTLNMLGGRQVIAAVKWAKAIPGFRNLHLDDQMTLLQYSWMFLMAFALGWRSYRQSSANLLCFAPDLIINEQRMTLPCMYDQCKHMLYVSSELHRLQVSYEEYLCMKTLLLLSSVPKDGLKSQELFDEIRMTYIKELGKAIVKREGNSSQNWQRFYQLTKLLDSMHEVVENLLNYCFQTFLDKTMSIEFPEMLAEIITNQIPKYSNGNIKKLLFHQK

[5] = molecular target: Glucocorticoid receptor (Homo sapiens) (UniProt P04150); assay: GR-EFC Redistribution (AID 451; calls by dose curve; note: potency is the fitted concentration of half-maximal effect); conditions: CHO-K1 GR-EFC translocation, beta-gal luminescence, 2 h
In short: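 CHO-K1 cells stably expressing nuclear-localized β-gal enzyme acceptor and GR fused C-terminally to the enzyme donor fragment; ligand-driven nuclear translocation restores β-gal by complementation. Compounds titrated up to 46 uM final, 2 h at 37 °C; luminescence read.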

[6] = molecular target: Mitogen-activated protein kinase 10 (Mus musculus) (UniProt Q61831); assay: JNK3 AlphaScreen Assay (AID 530; active = well fitted curve in either direction with a large enough effect, not every such curve was filed as active;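 note: kinase came from lysate of stimulated human HepG2 cells; signal reports phosphorylation of biotinylated GST-cJun 1-79 at Ser73 with 10 µM ATP; % is set by controls: 0 for no effect and ±100 for the full control effect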); conditions: JNK3 lysate, c-Jun phosphorylation; series mostly up to 57.1 µM
In short: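 Phosphorylation of biotinylated GST-cJun(1-79) at Ser73 is measured by AlphaScreen proximity luminescence. Enzyme is JNK3 in HepG2 lysates activated with interleukin-1beta and tumor necrosis factor alpha; ATP is 10 uM final.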

[7] = molecular target: 3',5'-cyclic-AMP phosphodiesterase 4B (Homo sapiens) (UniProt Q07343); assay: qHTS Assay for Inhibitors of PDE-IV (AID 607; active = well fitted activation curve with a large enough effect in the main read-out, with a control signal flat, not every such curve was filed as active; note: % of control where 0% means no effect); conditions: HEK293 ACTOne CNG channel cells, membrane potential fluorescence; series mostly up to 22.9 µM
3',5'-cyclic-AMP phosphodiesterase 4B (Homo sapiens), sequence (Q07343 whole entry, looked up): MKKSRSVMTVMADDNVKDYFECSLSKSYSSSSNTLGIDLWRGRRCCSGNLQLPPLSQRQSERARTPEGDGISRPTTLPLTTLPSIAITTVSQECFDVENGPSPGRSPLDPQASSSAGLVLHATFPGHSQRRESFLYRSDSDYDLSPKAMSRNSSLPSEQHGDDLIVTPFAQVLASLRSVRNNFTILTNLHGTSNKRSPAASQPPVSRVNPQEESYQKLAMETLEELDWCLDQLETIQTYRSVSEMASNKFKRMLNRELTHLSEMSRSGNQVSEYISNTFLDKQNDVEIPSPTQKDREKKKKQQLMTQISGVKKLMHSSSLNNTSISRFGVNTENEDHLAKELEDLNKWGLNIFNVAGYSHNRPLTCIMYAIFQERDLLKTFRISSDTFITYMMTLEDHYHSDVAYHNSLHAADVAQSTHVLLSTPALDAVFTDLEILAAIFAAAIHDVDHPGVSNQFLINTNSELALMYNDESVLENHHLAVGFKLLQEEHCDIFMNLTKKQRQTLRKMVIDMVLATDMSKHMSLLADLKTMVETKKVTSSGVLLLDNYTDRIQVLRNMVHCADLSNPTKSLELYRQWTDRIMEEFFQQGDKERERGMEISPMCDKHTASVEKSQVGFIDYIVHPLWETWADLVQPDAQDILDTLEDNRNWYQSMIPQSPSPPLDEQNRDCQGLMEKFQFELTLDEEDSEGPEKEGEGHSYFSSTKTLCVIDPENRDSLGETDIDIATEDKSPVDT
In short: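 Cell-based read-out of cAMP via a modified cyclic nucleotide-gated channel and membrane potential dye (535/590 nm) in HEK293 cells expressing PDE4 endogenously. Compounds tested up to 22.9 uM final; 100 uM RO 20-1724 reference.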

[8] = molecular target: Dual specificity protein kinase CLK4 (Homo sapiens) (UniProt Q9HAZ1); assay: qHTS Assay for Inhibitors of CDC-like Kinase 4 (Kinase-Glo Assay) (AID 1770); conditions: recombinant Clk4, Kinase-Glo ATP depletion luminescence; series mostly up to 66.7 µM; note: nearly all actives have a fitted effect of over 65% in size; note: potency is the fitted concentration of half-maximal effect
Dual specificity protein kinase CLK4 (Homo sapiens), sequence (Q9HAZ1 whole entry, looked up): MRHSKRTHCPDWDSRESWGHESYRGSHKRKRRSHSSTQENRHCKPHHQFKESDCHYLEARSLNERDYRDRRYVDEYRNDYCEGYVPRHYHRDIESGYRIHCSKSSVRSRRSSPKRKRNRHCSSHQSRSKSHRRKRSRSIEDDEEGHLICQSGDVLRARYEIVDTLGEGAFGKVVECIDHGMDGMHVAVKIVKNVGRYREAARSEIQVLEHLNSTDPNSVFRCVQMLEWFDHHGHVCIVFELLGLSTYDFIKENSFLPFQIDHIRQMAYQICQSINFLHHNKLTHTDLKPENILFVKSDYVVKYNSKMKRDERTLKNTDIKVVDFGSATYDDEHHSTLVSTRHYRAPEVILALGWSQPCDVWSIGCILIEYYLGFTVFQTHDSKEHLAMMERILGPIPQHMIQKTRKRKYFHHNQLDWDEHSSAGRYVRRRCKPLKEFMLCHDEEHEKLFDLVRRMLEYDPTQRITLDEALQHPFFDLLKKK
In short: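 Recombinant human Clk4 (25 nM) phosphorylated RS repeat peptide (100 uM) with 1 uM ATP in Tris pH 7.5/MgCl2/EGTA/DTT/Triton buffer for 4.5 h at room temperature. Residual ATP was quantified by Kinase-Glo luciferase luminescence.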

[9] = molecular target: Dual specificity protein kinase CLK4 (Homo sapiens) (UniProt Q9HAZ1); assay: qHTS Assay for Inhibitors of CDC-like Kinase 4 (ADP-Glo Assay) (AID 1771); conditions: recombinant CLK4, ADP-Glo luminescence; series mostly up to 80 µM; note: nearly all actives have a fitted effect of over 70% in size; note: potency is the fitted concentration of half-maximal effect
In short: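 Compounds are pin-transferred onto substrate mix (100 uM RS peptide, 1 uM ATP), then 25 nM Clk4 is added. After 1 hr at room temperature, ADP-Glo reagent runs 45 min, detection reagent 30 min, then luminescence is read.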

[10] = molecular target: Dual specificity protein kinase CLK4 (Homo sapiens) (UniProt Q9HAZ1); assay: qHTS Assay for Inhibitors of CDC-like Kinase 4 (ADP-FP Assay) (AID 1795); conditions: Transcreener ADP fluorescence polarization; series mostly up to 50 µM; note: nearly all actives have a fitted effect of over 60% in size; note: potency is the fitted concentration of half-maximal effect
In short: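 Recombinant human Clk4 (6.25 nM) phosphorylated RS repeat peptide (100 uM) with 1 uM ATP in Tris pH 7.5/MgCl2/EGTA/DTT/Triton buffer for one hour. ADP was quantified by Transcreener competitive fluorescence polarization against an ADP calibration curve.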

[11] = molecular target: Ubiquitin carboxyl-terminal hydrolase 1 (Homo sapiens) (UniProt O94782); assay: Inhibitors of USP1/UAF1: Pilot qHTS (AID 504865); conditions: purified USP1/UAF1, Ub-rhodamine cleavage fluorescence; series mostly up to 54.9 µM;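 note: rhodamine fluorescence freed from ubiquitin-rhodamine substrate followed over time; top concentration of the series differs between compounds; % is set by controls: 0 for no effect and ±100 for the full control effect; nearly all actives have a fitted effect of over 35% in size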
Ubiquitin carboxyl-terminal hydrolase 1 (Homo sapiens), sequence (O94782 whole entry, looked up): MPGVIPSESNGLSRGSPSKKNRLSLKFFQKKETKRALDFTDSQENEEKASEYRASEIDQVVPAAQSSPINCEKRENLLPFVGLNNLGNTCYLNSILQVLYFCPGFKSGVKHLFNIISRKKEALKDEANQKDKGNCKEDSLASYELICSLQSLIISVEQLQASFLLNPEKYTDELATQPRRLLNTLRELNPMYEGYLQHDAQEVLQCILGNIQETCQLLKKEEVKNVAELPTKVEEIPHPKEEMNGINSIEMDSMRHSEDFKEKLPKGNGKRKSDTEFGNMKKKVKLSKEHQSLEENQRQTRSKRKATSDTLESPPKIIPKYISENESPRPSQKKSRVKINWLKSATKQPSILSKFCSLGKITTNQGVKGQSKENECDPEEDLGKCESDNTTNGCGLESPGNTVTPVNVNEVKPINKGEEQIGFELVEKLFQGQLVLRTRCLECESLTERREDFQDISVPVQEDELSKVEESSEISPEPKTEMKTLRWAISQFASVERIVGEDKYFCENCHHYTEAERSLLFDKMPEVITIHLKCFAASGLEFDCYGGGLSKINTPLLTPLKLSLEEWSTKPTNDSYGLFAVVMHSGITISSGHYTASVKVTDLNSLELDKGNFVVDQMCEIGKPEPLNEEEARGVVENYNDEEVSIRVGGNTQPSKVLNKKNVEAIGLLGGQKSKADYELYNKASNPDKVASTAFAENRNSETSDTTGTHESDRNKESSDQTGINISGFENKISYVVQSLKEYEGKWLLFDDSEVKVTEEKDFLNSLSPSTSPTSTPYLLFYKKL
In short: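 USP1/UAF1 complex (1nM) preincubated with compound 15 min at room temperature, then Ub-Rho substrate (150nM final) added. Fluorescence read kinetically at 480/540 nm, 6 reads every 60 seconds. Buffer: 50mM HEPES pH 7.8, 0.5mM EDTA, 0.1 mg/ml BSA, 1mM TCEP, 0.01% Tween-20.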

[12] = Primary qHTS for small molecule stabilizers of the endoplasmic reticulum resident proteome: Secreted ER Calcium Modulated Protein (SERCaMP) assay (AID 1508630); conditions: SH-SY5Y GLuc-SERCaMP (Gaussia luciferase released on ER calcium loss) secretion, thapsigargin, luminescence; series mostly up to 38.4 µM; note: % is set by controls: 0 for no effect and ±100 for the full control effect
In short: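 The SH-SY5Y reporter protocol was run at 3 concentrations up to 38.3 uM (primary) or 11 concentrations (follow-up): 16 h compound, 100 nM thapsigargin for 4 h, then extracellular luciferase luminescence.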

[13] = molecular target: Cytochrome P450 1A2 (Homo sapiens) (UniProt P05177); assay: p450-cyp1a2 (AID 410; calls by dose curve; note: potency is the fitted concentration of half-maximal effect); conditions: recombinant CYP1A2, luciferin-ME demethylation, luminescence; series mostly up to 57 µM
Cytochrome P450 1A2 (Homo sapiens), sequence (P05177 whole entry, looked up): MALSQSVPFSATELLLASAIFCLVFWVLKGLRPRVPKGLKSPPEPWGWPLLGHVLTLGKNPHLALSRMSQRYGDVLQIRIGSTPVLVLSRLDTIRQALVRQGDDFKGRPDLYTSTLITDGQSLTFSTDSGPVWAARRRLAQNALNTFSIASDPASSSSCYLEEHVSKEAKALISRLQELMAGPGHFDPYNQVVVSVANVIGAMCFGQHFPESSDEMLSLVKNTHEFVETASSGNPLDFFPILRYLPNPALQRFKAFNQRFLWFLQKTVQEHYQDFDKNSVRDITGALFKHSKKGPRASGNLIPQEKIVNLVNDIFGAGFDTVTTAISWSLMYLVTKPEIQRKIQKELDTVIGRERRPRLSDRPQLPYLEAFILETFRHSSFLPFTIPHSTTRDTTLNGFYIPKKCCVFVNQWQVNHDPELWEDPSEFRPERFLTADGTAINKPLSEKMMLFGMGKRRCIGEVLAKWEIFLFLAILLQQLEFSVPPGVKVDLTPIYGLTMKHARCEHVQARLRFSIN
In short: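 O-Demethylation of luciferin 6' methyl ether by human CYP1A2 is monitored as luciferase luminescence. Substrate sits at Km (100uM); enzyme is 20nM. Values are scaled to 57 uM furafylline as maximal inhibition.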

[14] = NFAT Signaling Pathway (AID 444; active = well fitted curve in either direction with a large enough effect, not every such curve was filed as active); conditions: Jurkat NFAT-bla M1, carbachol, beta-lactamase ratio, 5 h; at 7.69 µM (top of the series) unless noted
In short: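 Jurkat cells carrying an NFAT-driven β-lactamase reporter and co-transfected muscarinic M1 receptor were treated with compound plus carbachol (1 uM final, an EC50 level) for 5 h at 37 °C. CCF4 loading followed for 1 h at RT; 460/530 nm ratio gave %activity.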

[15] = molecular target: Cytochrome P450 3A4 (Homo sapiens) (UniProt P08684); assay: qHTS Assay for Inhibitors and Substrates of Cytochrome P450 3A4 (AID 884); conditions: recombinant CYP3A4, Luciferin-PPXE luminescence; series mostly up to 57.1 µM; note: potency is the fitted concentration of half-maximal effect; nearly all actives have a fitted effect of over 50% in size
Cytochrome P450 3A4 (Homo sapiens), sequence (P08684 whole entry, looked up): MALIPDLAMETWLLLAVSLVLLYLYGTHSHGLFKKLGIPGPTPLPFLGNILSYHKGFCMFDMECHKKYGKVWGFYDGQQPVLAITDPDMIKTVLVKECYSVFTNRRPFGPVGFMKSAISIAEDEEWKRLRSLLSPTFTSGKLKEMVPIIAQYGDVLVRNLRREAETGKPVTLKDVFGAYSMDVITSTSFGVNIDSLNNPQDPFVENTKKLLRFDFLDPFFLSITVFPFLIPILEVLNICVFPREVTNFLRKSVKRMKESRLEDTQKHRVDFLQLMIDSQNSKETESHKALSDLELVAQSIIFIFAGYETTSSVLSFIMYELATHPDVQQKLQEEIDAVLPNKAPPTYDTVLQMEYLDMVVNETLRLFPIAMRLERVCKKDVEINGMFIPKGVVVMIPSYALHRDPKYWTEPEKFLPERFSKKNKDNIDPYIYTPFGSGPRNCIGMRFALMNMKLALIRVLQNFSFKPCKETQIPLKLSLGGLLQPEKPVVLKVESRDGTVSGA
In short: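 Luminescent readout of luciferin produced by CYP3A4 (20 nM) dealkylation of Luciferin-PPXE, 25 uM (its KM). NADPH-driven reaction ran 60 min at RT after 10 min compound preincubation; data scaled to 57 uM ketoconazole as 100% inhibition.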

[16] = molecular target: Cytochrome P450 3A4 (Homo sapiens) (UniProt P08684); assay: qHTS Assay for Activators of Cytochrome P450 3A4 (AID 885); conditions: recombinant CYP3A4, Luciferin-PPXE luminescence, 60 min; series mostly up to 57.1 µM; note: nearly all actives have a fitted effect of over 65% in size
In short: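 Luminescent readout of luciferin formed from 25 uM Luciferin-PPXE (KM level) by 20 nM CYP3A4 in 200 mM KPO4, with 60 min NADPH-driven reaction at room temperature after 10 min compound exposure. Ketoconazole (57 uM) defined 100% inhibition.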

[17] = qHTS Assay for Identification of Small Molecule Agonists for Hypoxia Response Element Signaling Pathway (AID 914; active = well fitted activation curve with a large enough effect in the signal ratio, with a control signal flat, not every such curve was filed as active; the % refers to the signal ratio; note: potency is the fitted concentration of half-maximal effect); conditions: ME-180 (cervical carcinoma) HRE-bla reporter, beta-lactamase ratio, CoCl2, 17 h; activation: stronger effect = higher value
In short: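 Reporter activity (beta-lactamase, CCF4 460nm/530nm ratio) in HRE-bla ME-180 cells is recorded after 17 h compound exposure with EC50 CoCl2 at 37 degrees Celsius. AC50 values come from titration data.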

COc1ccc(-n2c(=O)c(-c3cccs3)nc3cnc(Nc4ccccc4)nc32)cc1
inactive: Potency [1] > 11.4 µM | activity change, negative = inhibition [2] -7.98% | activity, negative = inhibition [3] -8.99% | Potency [4] > 9.22 µM | Potency [5] > 46 µM | Potency [6] | Potency [7] | Potency [8] | Potency [9] | Potency [10] | Potency [11] | outcome [12]

c1cn(-c2ccnc(-c3ccc4c(c3)OCO4)n2)cn1
inactive: Potency [1] > 11.4 µM | activity change, negative = inhibition [14] 17.8% | activity, negative = inhibition [3] 5.91% | Potency [4] > 46 µM | Potency [5] > 46 µM | Potency [6] | Potency [7] | Potency [16] | Potency [11] | outcome [12]
active: Potency [13] 0.0251 µM | Potency [15] 0.631 µM | Potency [8] 2.51 µM | Potency [9] 2.24 µM | Potency [10] 3.98 µM

CCNc1ncc2nc(-c3ccc(F)cc3)c(=O)n(Cc3ccc(F)cc3)c2n1
active: Potency [13] 20 µM | Potency [17] 1.58 µM
inactive: Potency [1] > 11.4 µM | activity change, negative = inhibition [14] 18.8% | Potency [4] > 9.22 µM | Potency [5] > 46 µM | Potency [6] | Potency [7] | Potency [8] | Potency [9] | Potency [10] | outcome [12]

Cn1cc(-c2nc3cnc(Oc4cccc(Cl)c4)nc3n(C3CC3)c2=O)c2ccccc21
inactive: Potency [1] > 11.4 µM | activity change, negative = inhibition [14] 6.59% | activity, negative = inhibition [3] 9.54% | Potency [4] > 9.22 µM | Potency [5] > 46 µM | Potency [6] | Potency [8] | Potency [9] | Potency [10] | Potency [11] | outcome [12]
active: Potency [13] 12.6 µM

c1cncc(-c2cncnc2NCc2cccs2)c1
active: Potency [13] 0.316 µM | Potency [15] 2 µM
inactive: Potency [1] > 11.4 µM | activity change, negative = inhibition [14] 23.6% | activity, negative = inhibition [3] -4.79% | Potency [4] > 46 µM | Potency [5] > 46 µM | Potency [6] | Potency [7] | Potency [16] | Potency [8] | Potency [9] | Potency [10] | Potency [11] | outcome [12]

CCNc1ncc2nc(-c3ccc(F)cc3)c(=O)n(CCc3ccccc3)c2n1
inactive: Potency [1] > 11.4 µM | activity change, negative = inhibition [2] 12.6% | activity change, negative = inhibition [14] -12.8% | Potency [4] > 9.22 µM | Potency [5] > 46 µM | Potency [6] | Potency [8] | Potency [9] | Potency [10] | Potency [11] | outcome [12]
active: Potency [17] 0.398 µM
